From PubChem BioAssay AID1159580 (chemical genetic matrix, 2015)
“And” between values parts separate entries of the source, which are not always exact repeats. Equal entries are not always repeated. Screen size: about 5,500 compounds; about 2,000 (36%) were called active. About 18% were inconclusive and are not listed. Cut-off read from the data, not from the text of the source: active = normalized growth mostly below about 0.91 (no sharp cut-off); inconclusive = no clear call, values can overlap the other calls; inactive = mostly above about 0.92. Some of the results follow.

Test: chemical genetic growth profiling, strain panel (AID 1159580);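 note: tested at 20 µM; growth read once vehicle control cultures reached saturation at 30 °C; 1 = growth at the plate median or of vehicle wells; lower values mean less growth of the strain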
Conditions: growth OD

Measured: normalized growth

CN(C)CCC(c1ccccc1)c1ccccn1 (centres undefined)
inactive: S. cerevisiae deletion strains, locus YJR066W, strain TOR1, stronger effect = lower value 0.93 | S. cerevisiae deletion strains, locus YJR075W, strain HOC1, stronger effect = lower value 1.01 and 0.951 | S. cerevisiae deletion strains, locus YKL009W, strain mrt4, stronger effect = lower value 1.03 | S. cerevisiae deletion strains, locus YKL068W, stronger effect = lower value 1 | S. cerevisiae deletion strains, locus YKL085W, strain MDH1 (second series), stronger effect = lower value 1.01 | S. cerevisiae deletion strains, locus YKL085W, strain MDH1, stronger effect = lower value 1.01 | S. cerevisiae deletion strains, locus YKL160W, strain elf1, stronger effect = lower value 1.01 | S. cerevisiae deletion strains, locus YKL190W, strain CNB1, stronger effect = lower value 1.01 | S. cerevisiae deletion strains, locus YKR001C, strain vps1, stronger effect = lower value 1 | S. cerevisiae deletion strains, locus YKR026C, strain gcn3, stronger effect = lower value 1.03 | S. cerevisiae deletion strains, locus YKR091W, strain srl3, stronger effect = lower value 1 | S. cerevisiae deletion strains, locus YLL001W, strain dnm1, stronger effect = lower value 1.02 | S. cerevisiae deletion strains, locus YLL026W, stronger effect = lower value 1.02 | S. cerevisiae deletion strains, locus YLL041C, strain sdh2, stronger effect = lower value 1.02 | S. cerevisiae deletion strains, locus YLR027C, strain aat2, stronger effect = lower value 1.01 | S. cerevisiae deletion strains, locus YLR039C, strain RIC1, stronger effect = lower value 1.05 | S. cerevisiae deletion strains, locus YLR058C, strain SHM2, stronger effect = lower value 1 | S. cerevisiae deletion strains, locus YLR102C, strain apc9, stronger effect = lower value 1 | S. cerevisiae deletion strains, locus YLR113W, strain HOG1, stronger effect = lower value 0.981 | S. cerevisiae deletion strains, locus YLR221C, strain rsa3, stronger effect = lower value 1.01 | S. cerevisiae deletion strains, locus YLR258W, strain gsy2, stronger effect = lower value 1.01 | S. cerevisiae deletion strains, locus YLR262C, strain YPT6 (second series), stronger effect = lower value 1.03 | S. cerevisiae deletion strains, locus YLR262C, strain YPT6, stronger effect = lower value 1.01 | S. cerevisiae deletion strains, locus YLR268W, strain sec22, stronger effect = lower value 1.04 | S. cerevisiae deletion strains, locus YLR320W, strain mms22, stronger effect = lower value 1.01 | S. cerevisiae deletion strains, locus YLR330W, strain CHS5, stronger effect = lower value 1.01 | S. cerevisiae deletion strains, locus YLR342W, strain FKS1 (second series), stronger effect = lower value 1.03 | S. cerevisiae deletion strains, locus YLR342W, strain FKS1, stronger effect = lower value 1.01 | S. cerevisiae deletion strains, locus YLR357W, strain rsc2, stronger effect = lower value 1.02 | S. cerevisiae deletion strains, locus YLR370C, strain arc18, stronger effect = lower value 1.02 | S. cerevisiae deletion strains, locus YLR371W, strain rom2, stronger effect = lower value 1.01 | S. cerevisiae deletion strains, locus YLR384C, strain iki3, stronger effect = lower value 1.01 | S. cerevisiae deletion strains, locus YLR418C, strain cdc73, stronger effect = lower value 0.995 | S. cerevisiae deletion strains, locus YML016C, strain PPZ1, stronger effect = lower value 1 | S. cerevisiae deletion strains, locus YML032C, strain rad52, stronger effect = lower value 1.01 | S. cerevisiae deletion strains, locus YML120C, strain ndi1, stronger effect = lower value 1.01 | S. cerevisiae deletion strains, locus YML124C, strain tub3, stronger effect = lower value 1 | S. cerevisiae deletion strains, locus YMR058W, strain fet3, stronger effect = lower value 1.02 | S. cerevisiae deletion strains, locus YMR078C, strain ctf18, stronger effect = lower value 1.01 | S. cerevisiae deletion strains, locus YMR125W, strain sto1, stronger effect = lower value 1.01 | S. cerevisiae deletion strains, locus YMR129W, stronger effect = lower value 1.01 | S. cerevisiae deletion strains, locus YMR205C, strain PFK2, stronger effect = lower value 1.01 | S. cerevisiae deletion strains, locus YMR223W, strain ubp8, stronger effect = lower value 0.983 | S. cerevisiae deletion strains, locus YMR231W, strain pep5, stronger effect = lower value 1.02 | S. cerevisiae deletion strains, locus YMR263W, strain SAP30, stronger effect = lower value 1 and 0.998 | S. cerevisiae deletion strains, locus YMR307W, strain GAS1, stronger effect = lower value 1.03 and 0.977 | S. cerevisiae deletion strains, locus YNL067W, strain RPL9B, stronger effect = lower value 0.996 | S. cerevisiae deletion strains, locus YNL071W, strain lat1, stronger effect = lower value 1.01 | S. cerevisiae deletion strains, locus YNL128W, strain TEP1, stronger effect = lower value 1.02 | S. cerevisiae deletion strains, locus YNL175C, strain NOP13, stronger effect = lower value 1.01 | S. cerevisiae deletion strains, locus YNL183C, strain NPR1, stronger effect = lower value 0.939 | S. cerevisiae deletion strains, locus YNL197C, strain WHI3, stronger effect = lower value 1.01 | S. cerevisiae deletion strains, locus YNL209W, strain ssb2, stronger effect = lower value 1.02 | S. cerevisiae deletion strains, locus YNL224C, strain SQS1, stronger effect = lower value 1 | S. cerevisiae deletion strains, locus YNL233W, strain BNI4, stronger effect = lower value 1 | S. cerevisiae deletion strains, locus YNL248C, strain rpa49, stronger effect = lower value 1 | S. cerevisiae deletion strains, locus YNL250W, strain rad50, stronger effect = lower value 0.997 | S. cerevisiae deletion strains, locus YNL271C, strain bni1, stronger effect = lower value 0.993 | S. cerevisiae deletion strains, locus YNL298W, strain CLA4, stronger effect = lower value 1.01 | S. cerevisiae deletion strains, locus YNL307C, strain MCK1, stronger effect = lower value 1.01 | S. cerevisiae deletion strains, locus YNL322C, strain KRE1 (second series), stronger effect = lower value 1.01 | S. cerevisiae deletion strains, locus YNR049C, strain mso1, stronger effect = lower value 1.02 | S. cerevisiae deletion strains, locus YNR052C, strain pop2, stronger effect = lower value 1.01 | S. cerevisiae deletion strains, locus YOL006C, strain TOP1, stronger effect = lower value 0.993 | S. cerevisiae deletion strains, locus YOL012C, strain htz1 2.13 | S. cerevisiae deletion strains, locus YOL147C, strain pex11, stronger effect = lower value 1 | S. cerevisiae deletion strains, locus YOR001W, strain rrp6, stronger effect = lower value 0.988 | S. cerevisiae deletion strains, locus YOR061W, strain CKA2, stronger effect = lower value 1 | S. cerevisiae deletion strains, locus YOR069W, strain VPS5, stronger effect = lower value 1.01 | S. cerevisiae deletion strains, locus YOR070C, strain gyp1, stronger effect = lower value 1.01 | S. cerevisiae deletion strains, locus YOR080W, strain dia2, stronger effect = lower value 1.01 | S. cerevisiae deletion strains, locus YOR083W, strain WHI5 (second series), stronger effect = lower value 1.03 | S. cerevisiae deletion strains, locus YOR083W, strain WHI5, stronger effect = lower value 1.01 | S. cerevisiae deletion strains, locus YOR106W, strain vam3, stronger effect = lower value 1 | S. cerevisiae deletion strains, locus YOR136W, strain idh2, stronger effect = lower value 0.99 | S. cerevisiae deletion strains, locus YOR144C, strain elg1, stronger effect = lower value 0.995 | S. cerevisiae deletion strains, locus YOR184W, strain ser1, stronger effect = lower value 1.01 | S. cerevisiae deletion strains, locus YOR231W, strain MKK1, stronger effect = lower value 0.981 | S. cerevisiae deletion strains, locus YOR265W, strain rbl2, stronger effect = lower value 1 | S. cerevisiae deletion strains, locus YOR270C, strain vph1, stronger effect = lower value 0.997 | S. cerevisiae deletion strains, locus YOR290C, strain snf2, stronger effect = lower value 1.04 | S. cerevisiae deletion strains, locus YOR316C, strain cot1, stronger effect = lower value 1 | S. cerevisiae deletion strains, locus YPL051W, strain arl3, stronger effect = lower value 1.01 | S. cerevisiae deletion strains, locus YPL055C, strain LGE1, stronger effect = lower value 0.985 | S. cerevisiae deletion strains, locus YPL078C, strain atp4, stronger effect = lower value 1.01 | S. cerevisiae deletion strains, locus YPL106C, strain sse1, stronger effect = lower value 1 | S. cerevisiae deletion strains, locus YPL240C, strain hsp82, stronger effect = lower value 0.989 | S. cerevisiae deletion strains, locus YPL256C, strain CLN2, stronger effect = lower value 0.928 | S. cerevisiae deletion strains, locus YPR119W, strain clb2, stronger effect = lower value 1 | S. cerevisiae deletion strains, locus YPR141C, strain kar3, stronger effect = lower value 0.994 | S. cerevisiae deletion strains, locus YPR163C, strain tif3, stronger effect = lower value 1.01 | S. cerevisiae deletion strains, locus YPR167C, strain met16, stronger effect = lower value 0.999 | S. cerevisiae deletion strains, strain wtn01, stronger effect = lower value 1 | S. cerevisiae strains, strain wild type, stronger effect = lower value 1.01
